Measurements as given in PubChem BioAssay (EPA / NIEHS).
The source made the active and inactive calls. How the source made its calls: active means hit-call score of the fitted dose curve at least 0.9, where 1 is the maximum; inactive means score below 0.9.

read-out: Cytochrome P450 4A22 (Homo sapiens) (UniProt Q5TCH4); experiment: LTEA_HepaRG_CYP4A22: Life Technologies and Expression Analysis (LTEA) Assay for Cytochrome P450 4A22 (CYP4A22) using HepaRG (AID 2283495); conditions: mRNA level, 48 h; actives raise or lower the signal
Method: LTEA_HepaRG is a cell based, multiplexed-readout assay that uses HepaRG, a human liver cell line, with measurements taken at 48 hours after chemical dosing on a 96-well plate.LTEA_HepaRG_CYP4A22 is one of 102 assay component(s) measured in the LTEA HepaRG cell culture assay. It is a marker of NR mediated metabolism.Data from the assay component LTEA_HepaRG_CYP4A22 was analyzed into 1 endpoint. This assay endpoint, LTEA_HepaRG_CYP4A22, was analyzed with bidirectional fitting relative to DMSO as the negative control and baseline of activity. Using a type of inducible reporter, measures of mRNA induction for gain or loss-of-signal activity can be used to understand regulation of transcription factor activity. To generalize the intended target to other relatable targets, this assay endpoint is annotated to the cyp intended target family, where the subfamily is xenobiotic metabolism.
A total of 1060 chemcials from the ToxCast library were tested in eight-point concentration-response experiments. Cell culture and cytotoxicity assays were conducted at Thermo Fisher Scientific's Custom Services facility (Madison, WI). A single lot of human HepaRG cells (Thermo Fisher Scientific, Frederick, MD) was used for the cell culture experiments. 96-well format collagen type I coated plates of human HepaRG cells were prepared using established methods. Briefly, cryopreserved HepaRG cells were thawed, plated at a density of approximately 100,000 cells/well in HepaRG Thaw, Plate, and General Purpose media (HPRG770, Thermo Fisher Scientific), and incubated for 48 hours. 0.5% DMSO was selected as vehicle control to balance the requisite need of DMSO in HepaRG cultures to maintain differentiation (for example, baseline metabolism, proportions of hepatocytes vs. cholangiocytes), while enabling further hepatic receptor pathway activation (for example, PXR and CAR) in response to chemical exposure. 48 hours after plating, the culture medium was replaced with HepaRG Serum-Free Incudtion Media. Cells were exposed to each test chemical in duplicate and maintained in CO2 incubators for another 48 hours. Chemical plates were thawed to room temperature and 200x concentrations of treatment groups were prepared. 8-point conentration-reponse curves were made with the highest exposure at 100 uM, followed by half-log dilutions, all in 0.5% DMSO. Each test plate contained variouse controls, induction positive controls (1mM phenobarbital), cytotoxicity positive controls ([…] aflatoxin B1), vehicle controls (0.5% DMSO), and total lysis controls (0.5% DMSO). Cell morphology images were taken using an Essen IncuCyte FLR automated microscope, with six 96-well plates imaged in about 24 minutes. Images were captured and exported and JPEG files. Spent culture media was transfered to black-well plates for the LDH assay, and remaining media was sorted at -80 C for later use. Cells were treated with RLT buffer and frozen until shipped for gene expression analysis. Total RNA was isolated from the cell suspension in 75 uL of Buffer RLT (Qiagen, Germantown, MD 20874) by Quintiles/Expression Analysis (Durham, NC) using a custom isolation procedure. Total RNA from each plate well was transferred to a preamplification plate. Fluidigm's 96.96 Dynamic ArrayTM (Fluidigm, Amsterdam, the Netherlands) technology was used for gene expression analyses by quantitative reverse transcription polymerase chain reaction (qRT-PCR, performed by Quintiles/Expression Analysis, Durham, NC)89. Standard TaqManTM Assays (Applied Biosystems/ThermoFisher Scientific, Foster City, CA) were used to assess the expression of 93 genes selected based on their selectivity and sensitivity to important hepatic receptors known to be modulated by environmental chemicals; importance in human hepatocyte functionality; and hepatotoxicity. […]

Row | SMILES | outcome | AC50
1 | OCCN(CCO)CCO | inactive | –
2 | COc1ccccc1N | inactive | –
3 | O=C(O)C1(c2ccc3c(c2)OC[C@H](Cc2ccc(-c4ccccc4)cc2)[C@H]3O)CCCC1 | inactive | –
4 | Clc1cccc(Cl)c1 | inactive | –
5 | CC(C)(C)c1ccccc1O | inactive | –
6 | Cc1cc(C)cc(C)c1 | inactive | –
7 | O=C(N[C@H]1CN2CCC1CC2)c1ccc2c(c1)OCCO2 | inactive | –
8 | Oc1cc(Cl)c(Cl)cc1Cl | inactive | –
9 | CC(C)O.CC(C)O.OCCN(CCO)CCO.OCCN(CCO)CCO.[Ti] | inactive | –
10 | N#Cc1cccnc1 | inactive | –
11 | Clc1cccc(Cl)c1Cl | inactive | –
12 | CCCCCCCCCCCCc1cccc(S(=O)(=O)O)c1 | – | 25.6 µM (active)
